USP2a inh: USP2a (human) protease inhibition; Potency, µM (top dose mostly 38.3 µM), usual class: inhibitors; O75604; USP2 core, Ub-CHOP2 coupled fluorogenic reporter, 485/531; 330,000 compounds, 0.01% hits
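Cell-free coupled assay: 10nM USP2 core preincubated 30min RT with compound in Tris-HCl pH 8.0/CaCl2/CHAPS buffer, then 25nM Ub-CHOP2 and 25nM reporter substrate; fluorescence (Ex 485/Em 531) read after 60min RT, normalized to NEM inhibition, concentration-response curves fitted.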
p53 reactivator: re-activators of mutant p53. H1299 p53-A138V BP100-luciferase reporter, luminescence, 24 h. Potency, µM (series often up to 92.2 µM), most hits filed as activators. 320,000 compounds, 0.063% hits; also: nearly all actives have a fitted effect of over 45% in size
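H1299 (p53-null), stable ts p53-A138V + BP100-Luc; 1000 cells/well, Opti-MEM/10% FBS; cpd 4 pt, 1:5; 24 h, 37 deg C, 5% CO2; detection reagent 10 min RT; luminescence.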
ClpP mod: qHTS Assay for Activators of ClpP. 340,000 compounds, 1.9% hits. Potency, µM (doses to about 57.5 µM). purified B. subtilis ClpP, FRET peptide cleavage, 20 min; active = well fitted falling curve with a large enough effect; inconclusive = small, poorly fitted or top-dose-only effect; inactive = no such curve, though single readings can be large or run the other way; also: the source files actives as falling curves though it sought activators and does not explain the sign; nearly all actives have a fitted effect of over 65% in size
Target sequence (P80244 whole entry, looked up): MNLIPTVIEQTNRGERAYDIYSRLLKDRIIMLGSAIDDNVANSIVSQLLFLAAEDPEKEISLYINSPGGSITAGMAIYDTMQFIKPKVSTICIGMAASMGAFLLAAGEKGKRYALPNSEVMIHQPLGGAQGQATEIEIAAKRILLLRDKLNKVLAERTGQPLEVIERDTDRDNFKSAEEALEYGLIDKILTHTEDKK
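FRET quenching reversal measured ClpP activation: 10 microg/mL B. subtilis ClpP at pH 8 with the FRET-FV decapeptide, read at 430 nm after 320 nm excitation. The 20-min minus 0-min signal was scaled between DMSO/no-enzyme wells and ADEP (5.8 microM final).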
a7 integrin act: integrin-mediated muscular dystrophy alleviation activation; alpha7betagal myoblasts, beta-gal FDG fluorescence, 48 h; Potency, µM (top dose mostly 38.3 µM), most hits filed as activators; 350,000 compounds, 0.064% hits; AID 624291; also: nearly all actives have a fitted effect of over 60% in size
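alpha7betagal+/- myoblasts (passage 13, 250/well) treated 48 h at 37C with compounds at 1:260 dilution of DMSO stock. Lysed, then beta-galactosidase activity read as FDG fluorescence (ex 480/em 540) after 30 min, with pre-read for autofluorescence.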
Eya2 phos inh: blocks the phosphatase activity of human Eya2. 330,000 compounds, 0.006% hits. Potency, µM (series often up to 76.9 µM), actives largely listed as inhibitors. recombinant Eya2, OMFP fluorescence dephosphorylation (OMFP is methylfluorescein phosphate). O00167
Target sequence (O00167 whole entry, looked up): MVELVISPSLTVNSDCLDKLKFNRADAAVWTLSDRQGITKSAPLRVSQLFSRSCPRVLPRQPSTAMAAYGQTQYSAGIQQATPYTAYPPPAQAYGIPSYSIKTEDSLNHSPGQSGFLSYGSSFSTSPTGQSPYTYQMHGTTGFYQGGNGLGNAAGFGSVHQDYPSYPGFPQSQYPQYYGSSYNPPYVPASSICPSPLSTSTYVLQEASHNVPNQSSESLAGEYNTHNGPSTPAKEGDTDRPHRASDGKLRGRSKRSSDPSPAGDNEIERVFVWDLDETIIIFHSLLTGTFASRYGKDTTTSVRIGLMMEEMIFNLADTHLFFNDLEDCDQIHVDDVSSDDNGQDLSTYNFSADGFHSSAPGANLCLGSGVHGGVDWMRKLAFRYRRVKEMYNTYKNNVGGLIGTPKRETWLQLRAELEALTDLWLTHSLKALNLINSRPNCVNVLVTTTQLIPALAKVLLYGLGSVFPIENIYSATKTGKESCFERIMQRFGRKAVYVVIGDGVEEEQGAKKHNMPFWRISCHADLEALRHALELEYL
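Eya2 (0.2 uM) preincubated 10 min at ambient with compound, then OMFP substrate added at 50 uM; 10 min reaction in 50 mM HEPES pH 7.5, 50 mM NaCl, 5 uM MgCl2, 0.05% BSA, 1 mM DTT. Fluorescence read at Ex 485/Em 525 nm.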
MmCpn inh: blocks the Methanococcus maripaludis chaperonin Mm-Cpn. Potency, µM (titrated, usually from 76.9 µM), usual class: inhibitors. purified Mm-Cpn ATPase, ADP Transcreener TR-FRET. 330,000 compounds, 0.031% hits; also: nearly all actives have a fitted effect of over 80% in size
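Compound-treated chaperonin, 25 nM final, turns over 10 uM ATP at 37°C for 30 min following a 10 min preincubation; ADP generated competes with ADP-d2 for Eu-cryptate antibody, lowering FRET.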
Hits are given with their value; i = inactive; ? = inconclusive; nt = not tested or not shown. Many of the other results were omitted from the sample, so hits are more common in it than they were. Unless noted, calls follow the shape of the dose curve; as a rule, active = well fitted curve in the direction sought with a large enough effect; inconclusive = small, poorly fitted or top-dose-only effect, or another doubt; inactive = no such curve, though single readings can be large; an effect the other way counts as inactive or inconclusive.

SMILES | USP2a inh | p53 reactivator | ClpP mod | a7 integrin act | Eya2 phos inh | MmCpn inh
CCCCCn1c(=O)[nH]c2cc(C(=O)NCCN3CCOCC3)ccc2c1=O | nt | nt | 28µM | i | nt | nt
N#Cc1nc(COc2ccccc2)oc1N1CCN(Cc2ccccc2)CC1 | i | i | i | i | i | i
C=C1C=C(C(F)F)n2ncc(C(=O)NCc3ccc(Cl)cc3)c2N1 | nt | nt | i | nt | nt | nt
O=C(C[n+]1cccc(Br)c1)c1cccc([N+](=O)[O-])c1 | nt | nt | i | nt | nt | nt
CCOc1[nH]c(/N=C/c2ccc(OC)cc2)c(C#N)c1C#N | nt | nt | i | nt | nt | nt
COC(=O)CN1C(=S)N(c2ccc(F)cc2)C(=O)C1CC(=O)Nc1ccccc1 (centres undefined) | i | i | i | i | i | i
CCOC(=O)CC1(CC(=O)OCC)NC(=O)c2c(C)sc(C(=O)OCC)c2N1 | i | i | 35µM | i | i | i
COc1cccc(N2CCN(C(=O)Cn3nc(C)n4c(cc5c(OC)cccc54)c3=O)CC2)c1 | nt | nt | i | nt | nt | nt
Cc1ccccc1C(=O)Nc1scc(-c2ccc(Br)cc2)c1C(=O)O | nt | nt | i | 2.82µM | nt | nt
COc1ccc(N2CCN(CCC3Oc4cc([N+](=O)[O-])ccc4NC3=O)CC2)cc1 (centres undefined) | i | i | nt | 8.9µM | i | i
O=c1c(S(=O)(=O)c2ccccc2)cn(Cc2ccccc2)c2cc(N3CCCC3)c(F)cc12 | nt | nt | i | nt | nt | nt
Cc1ccsc1/C=C/c1ccc2ccccc2n1 | i | i | i | i | i | i
COc1ccc(-c2nc(-c3ccccc3)c(-c3cccs3)[nH]2)cc1OC | i | i | 28µM | i | i | ?
O=c1c(S(=O)(=O)c2ccccc2)cn(Cc2ccccc2)c2cc(N3CCOCC3)c(F)cc12 | nt | nt | 28.2µM | nt | nt | nt
CCOC(=O)c1cc2c(=O)n3cccc(C)c3nc2n(Cc2ccco2)c1=NC(=O)c1cccnc1 | i | i | 14.1µM | i | i | i
CCN1CCN(CCC2Oc3cc([N+](=O)[O-])ccc3NC2=O)CC1 (centres undefined) | i | i | nt | i | i | i
CCc1ccccc1NC(=O)CN(C)S(=O)(=O)c1cccc2nsnc12 | nt | nt | i | nt | nt | nt
Cc1ccc(S(=O)(=O)N2CCN(c3nc(-c4ncccn4)nc4ccccc34)CC2)cc1 | nt | nt | i | nt | nt | nt
CC(=O)NCc1cc(Cl)c2cccnc2c1O | i | nt | nt | nt | i | i
CCOc1ccc(-n2cc(-c3ccccc3)c3c(NCc4ccc(F)cc4)ncnc32)cc1 | nt | nt | i | nt | nt | nt
C/C(=N/NC(=O)c1ccncc1)c1cc2ccc(O)cc2oc1=O | ? | i | 31.6µM | i | ? | i
COc1ccc(-n2c(SCC(N)=O)nnc2-c2ccco2)cc1 | i | i | i | i | i | i
Cc1ccc(NC(N)=S)cc1C | i | i | 28µM | i | i | i
COc1ccc(C2CC(c3ccc4ccccc4c3)=NN2C(=O)CSc2ncccn2)cc1 (centres undefined) | i | ? | 22µM | i | i | ?
CCOc1ccc(C(=O)Nc2ccc(N3CCN(C)CC3)cc2)cc1Br | i | i | 17.8µM | i | i | i
SMILES | USP2a inh | p53 reactivator | ClpP mod | a7 integrin act | Eya2 phos inh | MmCpn inh
CCOC(=O)C(CC)Sc1ncnc2c1c(-c1ccccc1)cn2-c1ccc(OC)cc1 (centres undefined) | nt | nt | 22.4µM | nt | nt | nt
CC(=O)N1CCC2(CC1)C/C(=N\NC(=S)Nc1ccccc1F)c1cc(O)ccc1O2 | i | i | 25µM | i | i | i
O=S(=O)(O)Sc1ccccc1 | nt | nt | i | i | nt | nt
O=C(C[N+]1(CCc2ccccc2)CCOCC1)c1cccc([N+](=O)[O-])c1 | nt | nt | i | nt | nt | nt
Cc1ccc(C2N=C(Nc3nc4ccccc4o3)NC3=C2C(=O)CC(C)(C)C3)cc1 (centres undefined) | nt | nt | i | nt | nt | nt
O=[N+]([O-])c1cc(S(=O)(=O)C(F)(F)F)ccc1Sc1nc2ccccc2[nH]1 | i | i | 25µM | i | i | i
COc1cc(Cl)c(C)cc1NC(=O)CSc1cc(=O)n(C)c2cc(Cl)ccc12 | nt | nt | i | nt | nt | nt
N#Cc1c(-c2ccccc2)cc(-c2ccccc2)nc1SCC(O)CS(=O)(=O)Cc1ccc(Cl)cc1 (centres undefined) | nt | nt | 10µM | nt | nt | nt
CN(C)c1ccc(/C=C2/CCc3ccccc32)cc1 | nt | nt | i | nt | nt | nt
c1ccc(OCCNc2nc(NCC3CC3)nc3cc(-c4ccccc4)sc23)cc1 | nt | nt | 25.1µM | nt | nt | nt
Cc1cccc(-c2nnc(-c3ccc(N)cc3)o2)c1 | i | ? | 28.2µM | i | i | i
CCCn1c(=O)[nH]c(=O)c2c1nc(-c1ccc(C#N)cc1)n2CCOC | i | i | nt | i | i | i
COc1cc2ccccc2cc1C(=O)Nc1ccc(N2CCN(C)CC2)cc1 | i | 20µM | i | i | i | i
CCOC(=O)c1cc2c(=O)n3ccccc3nc2n(CCCOC)c1=NC(=O)C(C)(C)C | i | i | 28.2µM | i | i | i
COc1ccccc1CNS(=O)(=O)c1ccc(Cl)s1 | i | i | i | 6.3µM | i | i
COc1ccc2[nH]c3c(=O)n(CCN4CCOCC4)cnc3c2c1 | i | i | nt | i | i | i
N#C/C(=N\Nc1c(Cl)cccc1Cl)C(=O)NN | i | i | 15.8µM | i | i | i
O=C(Nc1ccc(-c2nc3cc(Cl)ccc3o2)cc1)c1cc(Br)ccc1Cl | nt | nt | 28µM | nt | nt | nt
Cc1ccccc1NC(=O)NC1CCCCCCC1 | i | i | i | i | i | i
Cc1cccc(N2C(=O)C(CC(=O)Nc3ccccc3)N(C3CCCCC3)C2=O)c1 (centres undefined) | nt | nt | i | nt | nt | nt
COCc1cc(O)c(O)c(O)c1-c1c(COC)cc(O)c(O)c1O | nt | nt | i | nt | nt | nt
CNc1ccc(/C=C2\C=Cc3ccccc32)cc1Br | nt | nt | i | nt | nt | nt
CN(C)CCCC1(O)c2ccccc2CCc2ccccc21 | i | i | nt | i | i | i
N#Cc1nc(-c2cccs2)oc1N1CCN(Cc2ccccc2)CC1 | i | ? | 25.1µM | i | i | i
CCCCNC(=O)[C@@H]1CC=C[C@@H]2CCN(CCCC)C(=O)[C@@H]21 | nt | nt | i | nt | nt | nt
Cc1cccc(C)c1N=C1NN=C(c2ccccc2F)CS1 | i | i | i | i | i | i
COc1cccc(C2CC(c3cccs3)=NN2C(=O)CSc2nc3ccccc3s2)c1OC (centres undefined) | i | i | 28.2µM | i | i | i
CCc1cccc(C)c1NC(=O)CN1C(=O)c2c(c3ccccc3n2C)C1c1ccc(OC)cc1 (centres undefined) | nt | nt | 25.1µM | nt | nt | nt
